Assay outcomes from PubChem.
Shown are actives, neighbours in structure and some others; about 11% of the full set was active somewhere.
HPGD inh – HPGD (human) dehydrogenase inhibition. P15428. Potency, µM, actives largely listed as inhibitors. purified HPGD, NADH fluorescence kinetic, PGE2 substrate. 4.3% of 150,000 active. AID 894
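NADH formation kinetics: reaction with 30 uM PGE2 and 1 mM NAD+ (final), 20 nM enzyme, Tris-HCl pH 8 with Tween 20, after 15 min compound preincubation at room temperature. Fluorescence change, last versus first of five reads.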
PNC assembly inh – inhibitors of perinucleolar compartment assembly. PC3M PTB-GFP, PNC prevalence imaging, 16 h; stronger effect = lower value. activity change (PNC), negative = inhibition, % at 10 µM. 3.1% of 140,000 active. AID 2417;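 active means readout at or below -70, meaning at least 70% loss of cells showing the perinucleolar compartment, a nuclear body marking cancer cells; inconclusive means readout between -30 and a set limit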
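PC3M cells stably expressing PTB-GFP, 750–1000 cells/well, treated 16 h at 37 °C with compound (23 nl of library stock), in duplicate. After paraformaldehyde fixation and Hoechst stain, imaged at 20x; PNC prevalence scored by image analysis.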
ALDH1A1 block – ALDH1A1 (human) enzyme inhibition | 7.3% of 220,000 active | P00352 | Potency, µM (titrated, usually from 75.3 µM), actives largely listed as inhibitors | Purified ALDH1A1, NADH fluorescence, propionaldehyde substrate
Target sequence (P00352 whole entry, looked up): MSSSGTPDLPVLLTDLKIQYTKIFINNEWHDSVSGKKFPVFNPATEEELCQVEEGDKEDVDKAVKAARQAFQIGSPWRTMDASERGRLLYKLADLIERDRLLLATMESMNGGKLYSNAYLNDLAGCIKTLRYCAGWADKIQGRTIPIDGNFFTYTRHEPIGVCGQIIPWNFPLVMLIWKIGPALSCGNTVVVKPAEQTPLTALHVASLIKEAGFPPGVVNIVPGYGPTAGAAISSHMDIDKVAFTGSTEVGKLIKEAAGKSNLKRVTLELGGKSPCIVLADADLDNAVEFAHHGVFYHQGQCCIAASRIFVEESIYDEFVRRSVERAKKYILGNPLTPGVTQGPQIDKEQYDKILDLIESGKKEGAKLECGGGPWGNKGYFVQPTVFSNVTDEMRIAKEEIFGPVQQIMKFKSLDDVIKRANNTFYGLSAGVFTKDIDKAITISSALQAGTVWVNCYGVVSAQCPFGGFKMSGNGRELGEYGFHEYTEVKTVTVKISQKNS
12-hLO inh – blocks human 12-lipoxygenase activity; Potency, µM (highest dose often 57.1 µM), usual class: inhibitors; 0.12% of 150,000 active; purified 12-hLO, xylenol orange hydroperoxide absorbance; P18054; active means well fitted curve in the direction sought with a large enough effect; inconclusive means small, poorly fitted or top-dose-only effect, or another doubt; inactive means no such curve, though single readings can be large; an effect the other way counts as inactive or inconclusive; further: nearly all actives have a fitted effect of over 55% in size
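Purified human 12hLO (150 nM final) was preincubated with compounds for 15 min at room temperature in 25 mM Hepes pH 7.0, 0.01% Triton X-100, then reacted with 40 uM arachidonic acid for 30 min. Hydroperoxide was detected with ferrous iron/xylenol orange.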
IMPase Li cell – IMPase inhibition in cells with lithium potentiation. CHO-M1 cells, IP1 TR-FRET (IP-One), carbachol + lithium. Potency, µM (series often up to 59.4 µM), hits mostly inhibitors. 0.35% of 210,000 active. AID 1457; active means well fitted curve in the direction sought with a large enough effect; inconclusive means small, poorly fitted or top-dose-only effect, or another doubt; inactive means no such curve, though single readings can be large; an effect the other way counts as inactive or inconclusive;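 further: IP1 builds up when IMPase is blocked and the TR-FRET signal falls; nearly all actives have a fitted effect of over 50% in size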
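Lithium-sensitised IP1 accumulation assay; M1-expressing CHO cells treated 30 min at 37C with compound. Competitive antibody detection by time-resolved FRET followed a 10 min room-temperature lysis step.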
IMPase cell inh – cell-permeable inhibitors of inositol monophosphatase (IMPase). AID 901. CHO-M1 cells, IP1 accumulation, HTRF TR-FRET ratio. 120,000 tested, under 10 active. inhibition (IP1 accumulation), % at 46.1 µM; active means well fitted curve in the direction sought with a large enough effect in the signal ratio, not every such curve was filed as active; inconclusive means small, poorly fitted or top-dose-only effect, or a change in a side signal; inactive means no such curve, though single readings can be large or run the other way; the % refers to the signal ratio;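 further: cells stimulated with carbachol in lithium chloride buffer; higher means more IMPase inhibition seen as more IP1 and lower FRET ratio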
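The IP-One HTRF competitive assay in carbachol-stimulated CHO-M1 cells quantifies cellular IP1. Compounds spanned up to 46 uM final, and activity is expressed as AC50 from concentration-response fits of the ratio and donor data.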
Numbers stand for hits; [ ] = dose if it differs, or a comment. Unless noted, the call rests on the fitted dose curve; in most records, active means well fitted inhibition curve with a large enough effect (not every such curve was filed as active); inconclusive means small, poorly fitted or top-dose-only effect, or another doubt; inactive means no such curve, though single readings can be large or run the other way.

How did COc1ccc(-c2cc(C(F)(F)F)n3ncc(-c4ccccc4)c3n2)cc1 do in these assays?
IMPase cell inh: inactive

What do the screens show for `CC(C)C(NC(=S)Nc1ccccc1)C(=O)O` (centres undefined)?
HPGD inh: 32µM; PNC assembly inh: inconclusive; ALDH1A1 block: inactive; 12-hLO inh: inactive; IMPase Li cell: inactive

What do the screens show for `COc1ccc(N2C(=O)[C@@H]3[C@H](C2=O)[C@H]2c4ccccc4C=CN2[C@@H]3C(C)=O)cc1`?
HPGD inh: inconclusive; PNC assembly inh: inactive; ALDH1A1 block: 32µM; 12-hLO inh: inactive; IMPase Li cell: inactive

How did O=Cc1ccccc1OS(=O)(=O)c1ccccc1 do in these assays?
HPGD inh: inactive; PNC assembly inh: inactive; ALDH1A1 block: 13µM; 12-hLO inh: inactive; IMPase Li cell: inactive; IMPase cell inh: inactive

Results for COc1ccc(CCNC(=O)CN2CCN(c3ccccc3Cl)CC2)cc1 ?
HPGD inh: inactive; PNC assembly inh: inconclusive; ALDH1A1 block: 3.2µM; 12-hLO inh: inactive; IMPase Li cell: inactive; IMPase cell inh: inactive

Results for COc1ccc(/C=c2\sc3nc(-c4ccccc4OC)nn3c2=O)c(OC)c1 ?
HPGD inh: inconclusive; PNC assembly inh: inactive; ALDH1A1 block: inactive; 12-hLO inh: inactive; IMPase Li cell: inactive; IMPase cell inh: inactive

Results for CS(=O)(=O)Nc1cccc(-c2ccc3ncnc(NCc4cccs4)c3c2)c1 ?
ALDH1A1 block: inactive; IMPase Li cell: inactive

How did O=C(C[n+]1ccc(-c2cc(C(=O)Nc3cccc(C(F)(F)F)c3)c3ccccc3n2)cc1)c1cccc([N+](=O)[O-])c1 do in these assays?
ALDH1A1 block: inactive; IMPase Li cell: inactive

How did CNc1nc(C)nc(N/N=C/c2ccccc2)n1 do in these assays?
ALDH1A1 block: 13µM; IMPase Li cell: inactive

How did c1cc2c(cc1C(N1CCNCC1)N1CCNCC1)OCO2 do in these assays?
HPGD inh: inactive; ALDH1A1 block: inactive[13.5 µM]; 12-hLO inh: inactive[11.4 µM]; IMPase Li cell: inactive

How did CCOC(=O)NC(O)C(=O)c1ccc(F)cc1 (centres undefined) do in these assays?
ALDH1A1 block: 22.4µM; IMPase Li cell: inactive

Results for Cc1cc(C(=O)N[C@H](c2ccccc2)[C@@]2(C)C[C@@H]2[C@@H](C)C(=O)Nc2ccc3ccccc3c2)no1 ?
HPGD inh: inactive; PNC assembly inh: inactive; ALDH1A1 block: 12.6µM; 12-hLO inh: inactive; IMPase Li cell: inactive

How did CCCCCCn1cnc2c(oc3nc4c(cc32)CCCC4)c1=O do in these assays?
HPGD inh: inactive; PNC assembly inh: inactive; ALDH1A1 block: 3.5µM; 12-hLO inh: inactive; IMPase Li cell: inactive; IMPase cell inh: inactive

Results for CN(C)CCCNc1ncnc2nc[nH]c12 ?
HPGD inh: inactive; ALDH1A1 block: inactive[13.5 µM]; 12-hLO inh: inactive[11.4 µM]; IMPase Li cell: inactive

What do the screens show for `O=C(NCCC1=CCCCC1)C1CCN(S(=O)(=O)c2ccc(Br)s2)CC1`?
HPGD inh: inactive; PNC assembly inh: inconclusive; ALDH1A1 block: 18.9µM; 12-hLO inh: inactive; IMPase Li cell: inactive

How did Clc1nssc1=Nc1ccccc1 do in these assays?
ALDH1A1 block: 1.58µM; IMPase Li cell: inactive

How did C=C1C(=O)[C@]23[C@H](O)[C@H]1CC[C@H]2[C@@]12COC3(O)[C@H](O)[C@@H]1C(C)(C)CC[C@@H]2O do in these assays?
HPGD inh: inconclusive; ALDH1A1 block: inactive; 12-hLO inh: inactive[0.00818 µM]; IMPase Li cell: inactive

What do the screens show for `CCCCNc1nc(C)nc2c1nc(-c1ccccc1)n2CCN1CCCC1`?
HPGD inh: inconclusive; ALDH1A1 block: inconclusive; 12-hLO inh: inactive; IMPase Li cell: inactive

Results for CCn1c(SCC(=O)NC(=O)NCc2ccco2)nc2sc(C)c(C)c2c1=O ?
HPGD inh: inconclusive; PNC assembly inh: inactive; ALDH1A1 block: 8.9µM; 12-hLO inh: inactive; IMPase Li cell: inactive; IMPase cell inh: inactive

Results for Cc1ccc(Nc2ccc(C(=O)O)cc2N)cc1 ?
HPGD inh: inactive; PNC assembly inh: inactive; ALDH1A1 block: inactive; 12-hLO inh: inactive; IMPase Li cell: inactive; IMPase cell inh: inactive
